Screening data deposited in PubChem by National Center for Advancing Translational Sciences (NCATS).
FH mod: Identification of activators of human fumarate hydratase by quantitative high-throughput screening; 54,000 tested, 0.22% active; Potency, µM (titrated, usually from 79.9 µM), for the others: top-dose activity change, negative = inhibition, hits mostly inhibitors; FH coupled MDH/diaphorase resazurin fluorescence, 15 min; note: potency is the fitted concentration of half-maximal effect; % is set by controls: 0 for no effect and ±100 for the full control effect; the screen sought activators but most active calls are inhibition curves; nearly all actives have a fitted effect of over 45% in size
DRV1 agonist: activates human resolvin D1 receptor GPR32. CHO-K1 GPR32 beta-arrestin PathHunter luminescence, 90 min; zero percent set by DMSO-only wells. O75388. activation, % at 76.9 µM. 48,000 tested, 2.5% active;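 active = activation of at least 60% and not above a set upper limit, about 1 call in 100 departs from these limits; inconclusive = activation of 40% to 60%, or above that upper limit; inactive = activation under 40%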; note: 0% is about no effect
Target sequence (O75388 whole entry, looked up): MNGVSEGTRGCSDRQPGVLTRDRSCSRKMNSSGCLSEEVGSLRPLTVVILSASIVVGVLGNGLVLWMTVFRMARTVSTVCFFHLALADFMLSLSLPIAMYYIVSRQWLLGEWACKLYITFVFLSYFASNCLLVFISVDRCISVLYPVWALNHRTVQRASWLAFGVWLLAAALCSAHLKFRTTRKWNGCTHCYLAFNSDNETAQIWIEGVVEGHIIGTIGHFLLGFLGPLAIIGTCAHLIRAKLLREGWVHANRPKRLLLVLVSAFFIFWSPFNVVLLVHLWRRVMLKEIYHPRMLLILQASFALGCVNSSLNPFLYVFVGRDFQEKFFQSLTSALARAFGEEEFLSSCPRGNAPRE
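CHO-K1 cells stably expressing ProLink-tagged GPR32 and Enzyme Activator-tagged beta-arrestin were seeded at 2,500 cells/well overnight, exposed to compounds for 90 min at 37 °C, then read by beta-Gal complementation chemiluminescence after 1 h detection reagent.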
HTT prom inh: inhibitors of huntingtin promoter activity | Potency, µM (doses to about 57.5 µM), without a hit: at the highest dose activity change, negative = inhibition, hits mostly inhibitors | HEK293 HTT promoter firefly luciferase reporter, 24 h | AID 1508623 | 48,000 tested, 0.93% active; note: potency is the fitted concentration of half-maximal effect; nearly all actives have a fitted effect of over 50% in size
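HEK293 cells carrying firefly luciferase reporters were seeded at 2,500 per well in Opti-MEM and cultured for 24 h. They were then treated with compounds at up to 57.5 uM final for 24 h at 37 degrees C before Dual-Glo luminescence readout.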
NTMT1 inh: inhibitors of human N-terminal methyltransferase NTMT1 | NTMT1 MTase-Glo SAH luminescence, purified enzyme | Potency, µM (doses to about 114 µM), inactives show at the top dose activity change, negative = inhibition, usual class: inhibitors | Q9BV86 | 59,000 tested, 2.5% active;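 note: potency is the fitted concentration of half-maximal effect; plate controls were DMSO vehicle for no effect and no enzyme for full effect; nearly all actives have a fitted effect of over 65% in size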
Target sequence (Q9BV86 whole entry, looked up): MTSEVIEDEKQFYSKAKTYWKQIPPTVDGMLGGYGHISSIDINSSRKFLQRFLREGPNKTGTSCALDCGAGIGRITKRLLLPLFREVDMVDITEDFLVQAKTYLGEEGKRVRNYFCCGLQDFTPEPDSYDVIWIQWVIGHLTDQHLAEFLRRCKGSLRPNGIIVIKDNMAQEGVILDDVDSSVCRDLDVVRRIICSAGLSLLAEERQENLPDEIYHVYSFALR
HTT-AS promoter: HTT-AS promoter activation | HEK293 HTT-AS promoter firefly luciferase reporter, 24 h; response scale: percent change from vehicle, -100% = no light | AID 1508624 | 48,000 tested, 0.24% active | Potency, µM (top dose mostly 57.5 µM), without a hit: top-dose activity change, positive = activation, usual class: activators; note: potency is the fitted concentration of half-maximal effect; nearly all actives have a fitted effect of over 55% in size
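HEK293 cells carrying firefly luciferase reporters were seeded at 2,500 per well in Opti-MEM and cultured for 24 h. They were then treated with compounds at up to 57.5 uM final for 24 h at 37 degrees C before Dual-Glo luminescence readout.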
The depositor's hits bear a star; ! = not confirmed by another sample; [ ] = dose if it differs, or a comment. Compounds with a hit are over-represented: about 4.7% of the library has one in this group of screens. Unless noted, calls come from the whole dose curve; as a rule, active = well fitted curve in the direction sought with a large enough effect; inconclusive = small, poorly fitted or top-dose-only effect, or another doubt; inactive = no such curve, though single readings can be large; an effect the other way counts as inactive or inconclusive.

What do the screens show for `Cc1cccc(N2CCN(C(=O)c3ccc4nc(N5CCC(C)CC5)sc4c3)CC2)c1C`?
FH mod: -13%; DRV1 agonist: -1; HTT prom inh: 2.5µM*; NTMT1 inh: -4%; HTT-AS promoter: -75%

What do the screens show for `O=S(=O)(c1ccc2c(c1)OCCO2)N1CCN(S(=O)(=O)c2c(Cl)cc(C(F)(F)F)cc2Cl)CC1`?
NTMT1 inh: 21%

Results for Cc1ccc(CNC(=O)c2cnn(-c3cccc(C)c3)c2C2CCN(C(=O)OC(C)(C)C)CC2)cc1 ?
FH mod: inconclusive; DRV1 agonist: -21; HTT prom inh: inconclusive; NTMT1 inh: 18%; HTT-AS promoter: -42%

Results for Cc1nn(C(=O)c2ccccc2)c(C)c1Sc1ccc(Cl)cc1 ?
FH mod: inconclusive; DRV1 agonist: 107*; HTT prom inh: inconclusive; NTMT1 inh: 1%; HTT-AS promoter: -73%

What do the screens show for `Cc1cc2oc(=O)c(CC(=O)O)c(C)c2c2occ(-c3ccccc3)c12`?
FH mod: -20%; DRV1 agonist: 8; HTT prom inh: 61%; NTMT1 inh: 28µM*; HTT-AS promoter: inconclusive

How did Cc1ccccc1NS(=O)(=O)c1ccc2[nH]cc(C(=O)NC(C)c3ccccc3)c(=O)c2c1 (centres undefined) do in these assays?
FH mod: 40µM*; DRV1 agonist: -25; HTT prom inh: inconclusive; NTMT1 inh: -15%; HTT-AS promoter: -45%

Results for NS(=O)(=O)c1ccc(CCNc2nccn(-c3cccc(C(F)(F)F)c3)c2=O)cc1 ?
FH mod: 14%; DRV1 agonist: 63*; HTT prom inh: inconclusive; NTMT1 inh: 7%; HTT-AS promoter: -26%

How did COc1ccc(CNc2oc(-c3ccc(COc4ccc(Cl)cc4)o3)nc2C#N)cc1 do in these assays?
FH mod: inconclusive; DRV1 agonist: -20; HTT prom inh: 22µM*; NTMT1 inh: 6%; HTT-AS promoter: -60%

What do the screens show for `Cc1ccccc1-c1nc(CS(=O)(=O)CC(=O)NCc2cccc(Cl)c2)c(C)o1`?
FH mod: -1%; DRV1 agonist: 12; HTT prom inh: -3%; NTMT1 inh: 89µM*; HTT-AS promoter: -13%

How did Cc1cnc(-c2ccccc2C(C)C)nc1NCc1cccnc1 do in these assays?
NTMT1 inh: 2%

Results for CC1=C2[N-][C@H]([C@H](CC(N)=O)[C@@]2(C)CCC(=O)NC[C@@H](C)OP(=O)([O-])O[C@H]2[C@@H](O)[C@@H](n3cnc4cc(C)c(C)cc43)O[C@@H]2CO)[C@]2(C)N=C(C(C)=C3N=C(C=C4N=C1[C@@H](CCC(N)=O)C4(C)C)[C@@H](CCC(N)=O)[C@]3(C)CC(N)=O)[C@@H](CCC(N)=O)[C@]2(C)CC(N)=O.O.[Co+2] ?
NTMT1 inh: 50µM*

How did CCc1ccc(NC(=O)CC2C(=O)N(c3ccc(Cl)cc3)C(=O)N2C2CCCC2)cc1 (centres undefined) do in these assays?
FH mod: inconclusive; DRV1 agonist: -30; HTT prom inh: inconclusive; NTMT1 inh: 5%; HTT-AS promoter: -21%

What do the screens show for `CCN(CC)c1ccc(NS(=O)(=O)c2ccc(-c3coc(C)n3)cc2)c(C)c1`?
FH mod: inconclusive; DRV1 agonist: 68*; HTT prom inh: inconclusive; NTMT1 inh: -9%; HTT-AS promoter: -31%

How did NCCCC(=O)Nc1ccc(Cl)cc1C(=O)c1ccc[nH]1 do in these assays?
NTMT1 inh: -1%

What do the screens show for `Cc1nn2c(=O)cc(COC(=O)c3ccco3)nc2s1`?
FH mod: 8%; DRV1 agonist: -9; HTT prom inh: -3%; NTMT1 inh: 0%; HTT-AS promoter: -4%

How did CCCN(CCC)C(=O)Cn1c(=O)n(-c2ccc(CC)cc2)c(=O)c2c3c(sc21)CCC3 do in these assays?
FH mod: -11%; DRV1 agonist: -14; HTT prom inh: -15%; NTMT1 inh: 89µM*; HTT-AS promoter: -22%

How did COc1cc(C2c3c(-c4c(C)cc(C)cc4O)n[nH]c3C(=O)N2CCO)cc(OC)c1OC (centres undefined) do in these assays?
FH mod: -2%; DRV1 agonist: inconclusive; HTT prom inh: -25%; NTMT1 inh: 10%; HTT-AS promoter: -18%

What do the screens show for `O=C(COc1ccccc1)NCCc1csc(-c2ccc(F)cc2)n1`?
FH mod: -13%; DRV1 agonist: 120*; HTT prom inh: -19%; NTMT1 inh: -3%; HTT-AS promoter: -14%

Results for CCOc1ccc(-c2c(C)nn3c(C)c(C(=O)NCC(C)c4ccccc4)cnc23)cc1OCC (centres undefined) ?
FH mod: -12%; DRV1 agonist: -18; HTT prom inh: inconclusive; NTMT1 inh: 10%; HTT-AS promoter: -30%

What do the screens show for `Cc1cc(F)ccc1S(=O)(=O)Nc1cc2c(C(=O)O)c(C)oc2c2ccccc12`?
FH mod: 16µM*; DRV1 agonist: 6; HTT prom inh: -4%; NTMT1 inh: 4%; HTT-AS promoter: -16%

How did CC(=O)N[C@@H](CC(=O)O)C(=O)N[C@@H](CCC(=O)O)C(=O)N[C@H](C(=O)N[C@@H](CC(=O)O)C(=O)Nc1ccc2c(C)cc(=O)oc2c1)C(C)C do in these assays?
FH mod: 20µM*; NTMT1 inh: 7%[57.5 µM]

How did CC(=O)Nc1ccc(NC(=O)CSc2nccn2Cc2ccc3c(c2)OCO3)cc1 do in these assays?
FH mod: 3%; DRV1 agonist: 0; HTT prom inh: inconclusive; NTMT1 inh: -11%; HTT-AS promoter: -12%

How did Cc1nn(C)c2c1c(-c1ccccc1)cc(=O)n2CC(=O)NC(C)(C)C do in these assays?
FH mod: -6%; DRV1 agonist: 91*; HTT prom inh: -24%; NTMT1 inh: -15%; HTT-AS promoter: -32%

How did CCOC(=O)c1cccc(NC(=O)CC(c2cc(OC)c(OC)c(OC)c2)N2Cc3ccccc3C2=O)c1 (centres undefined) do in these assays?
FH mod: -13%; DRV1 agonist: -8; HTT prom inh: -28%; NTMT1 inh: 89µM*; HTT-AS promoter: inconclusive

Results for CCc1ccccc1Nc1nn2c(=O)c3ccc(C(=O)NCCCOC(C)C)cc3nc2s1 ?
FH mod: 1%; DRV1 agonist: -8; HTT prom inh: -32%; NTMT1 inh: 6%; HTT-AS promoter: -21%

What do the screens show for `Cc1cc(NC(=O)c2ccccc2F)ccc1-c1nc2ccccc2s1`?
FH mod: 5%; DRV1 agonist: -1; HTT prom inh: 49%; NTMT1 inh: inconclusive; HTT-AS promoter: 0.89µM*

How did Cc1cc(Nc2cccc(C(F)(F)F)c2)ncn1 do in these assays?
FH mod: -5%; DRV1 agonist: 5; HTT prom inh: -15%; NTMT1 inh: -18%; HTT-AS promoter: -11%

Results for CCOC(=O)CSc1nc2ccc(NC(=O)c3ccccc3)cc2s1 ?
FH mod: inconclusive; DRV1 agonist: 82*; HTT prom inh: -7%; NTMT1 inh: 0%; HTT-AS promoter: -7%

How did CC(CC1c2ccccc2CCc2ccccc21)CN(C)C (centres undefined) do in these assays?
FH mod: 0%[53.3 µM]; DRV1 agonist: -13; HTT prom inh: -8%; NTMT1 inh: 13µM*; HTT-AS promoter: -11%

What do the screens show for `Cc1ccc(Cn2c(CO)cnc2SCc2cccc(F)c2)cc1`?
FH mod: -11%; DRV1 agonist: 22; HTT prom inh: 9%; NTMT1 inh: -18%; HTT-AS promoter: 7%
